Most compounds without a hit are left out; they make up all but 19% or so of the library.
TGFb SMAD3 inh: blocks TGF-b signaling; HepG2 CAGA-GFP TGF-b/SMAD3 reporter, GFP fluorescence, 18 h; TGF-beta stimulated, 500 pg/mL final; Potency, µM (series often up to 46.1 µM), without a hit: at the top dose activity, negative = inhibition, actives largely listed as inhibitors; AID 588855; 410,000 compounds, 1.2% hits; further: potency means the concentration at half of the fitted maximal effect; on the % scale 0 is the no-effect control and ±100 the full control effect; nearly all actives have a fitted effect of over 65% in size
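Per well, imaged GFP fluorescence of HEPG2 CAGA-GFP cells gives the signal; cells get compound, then TGF-beta (500 pg/mL final), 18 h at 37 degrees C; %Activity versus -TGF-beta and +DMSO controls.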
IL1B secr inh: inflammasome signaling inhibition, IL-1 beta readout; THP-1 LPS/ATP IL-1B secretion, AlphaLISA, 16 h; active compounds read low; activity change, % at 57.5 µM; 360,000 compounds, 4.7% hits; in the data active means activity change below about -50%; inconclusive means mostly about -30% to -49%; further: on the % scale 0 is the no-effect control and ±100 the full control effect
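Secreted IL-1B measured by AlphaLISA bead assay after 16 h compound exposure of THP-1 cells; compounds (final up to 57.5 uM) added 1 h before LPS (250 ng/mL) and ATP (1.25 mM) stimulation; lower signal means less secretion.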
DT40 TDP1 CPT: DT40-hTDP1 cell growth loss with CPT. chicken DT40 Tdp1-/-;hTDP1 cells + 20 nM CPT, ATP luminescence, 48 h. Potency, µM (top dose mostly 46.2 µM), for inactives: at the highest dose activity change, negative = growth inhibition, usual class: inhibitors. 420,000 compounds, 12% hits; further: potency means the concentration at half of the fitted maximal effect; on the % scale 0 is the no-effect control and ±100 the full control effect; nearly all actives have a fitted effect of over 55% in size
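Chicken DT40 Tdp1-/- cells complemented with human TDP1, 400 cells/well, exposed to compounds plus 20 nM camptothecin for at least 48 h at 37 C; viability read as ATP content by CellTiter-Glo luminescence.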
HepG2 tox: kills HepG2 cells in TGF-b inhibitor counter-screen; HepG2 CAGA-GFP viability, ATP luminescence, 18 h; Potency, µM (top dose mostly 46.1 µM), without a hit: top-dose activity change, negative = cytotoxicity, hits mostly cytotoxic; 410,000 compounds, 0.76% hits; further: potency means the concentration at half of the fitted maximal effect
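CellTiter-Glo luminescence gave cytotoxicity after 18 hours at 37 degrees C. The cells were HepG2 CAGA-GFP in 1% FBS DMEM, stimulated with 500 pg/mL TGF-beta after compound addition. %Activity was normalised to no-cell wells (complete cell-killing) and DMSO (no toxicity), and curves were fitted and classified.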
ASM inhibitor: blocks human secretory acid sphingomyelinase; placental ASM, HMU-PC fluorogenic substrate, 60 min; P17405; AID 504937; Potency, µM (doses to about 57.5 µM), inactives show at the highest dose activity change, negative = inhibition, usual class: inhibitors; 340,000 compounds, 0.006% hits; further: potency means the concentration at half of the fitted maximal effect
Target sequence (P17405 47-631 limits assumed): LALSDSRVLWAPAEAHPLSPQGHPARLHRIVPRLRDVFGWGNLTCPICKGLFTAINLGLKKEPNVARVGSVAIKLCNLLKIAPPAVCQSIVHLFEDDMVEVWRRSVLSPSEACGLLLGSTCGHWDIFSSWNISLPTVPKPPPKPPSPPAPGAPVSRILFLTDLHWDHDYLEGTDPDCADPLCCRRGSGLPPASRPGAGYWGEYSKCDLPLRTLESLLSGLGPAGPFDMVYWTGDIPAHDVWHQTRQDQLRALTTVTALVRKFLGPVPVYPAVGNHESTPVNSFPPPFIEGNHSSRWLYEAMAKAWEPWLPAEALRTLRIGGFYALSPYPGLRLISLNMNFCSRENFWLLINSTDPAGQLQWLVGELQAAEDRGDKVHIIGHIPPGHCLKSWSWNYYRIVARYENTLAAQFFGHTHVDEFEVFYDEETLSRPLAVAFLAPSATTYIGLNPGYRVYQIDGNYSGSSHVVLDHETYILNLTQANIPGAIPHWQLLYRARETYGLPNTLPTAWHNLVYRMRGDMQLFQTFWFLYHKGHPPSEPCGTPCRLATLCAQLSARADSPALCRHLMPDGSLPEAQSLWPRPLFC
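Fluorogenic HMU-PC substrate (9 uM final) is turned over by placental ASM in 60 min at 37 C after a 10 min compound preincubation. Reaction ended by alkaline stop (pH 10), with fluorescence read at 386/447 nm.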
TDP1 cell noCPT: qHTS for Inhibitors of human tyrosyl-DNA phosphodiesterase 1 (TDP1): qHTS in cells in absence of CPT; DT40 Tdp1-/- hTDP1 cells, no CPT, ATP luminescence, 48 h; Potency, µM (titrated, usually from 46.2 µM), without a hit: at the top dose activity change, negative = growth inhibition, most hits filed as inhibitors; 420,000 compounds, 15% hits; AID 686978, 2013; further: potency means the concentration at half of the fitted maximal effect; on the % scale 0 is the no-effect control and ±100 the full control effect; nearly all actives have a fitted effect of over 55% in size
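Cells were dispensed at 400 per well, compounds added by pin tool, plates incubated ≥48 hr at 37 °C, then CellTiter-Glo added for 30 min at room temperature before luminescence reading. Line: DT40 Tdp1-/- complemented with hTDP1; camptothecin omitted.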
Starred values were filed as active, the others as inactive; i = inactive; u = inconclusive; x = no result given; [ ] = remark or other dose. Unless noted, the call rests on the fitted dose curve; in most records, active means well fitted curve in the direction sought with a large enough effect; inconclusive means small, poorly fitted or top-dose-only effect, or another doubt; inactive means no such curve, though single readings can be large; an effect the other way counts as inactive or inconclusive.

SMILES	TGFb SMAD3 inh	IL1B secr inh	DT40 TDP1 CPT	HepG2 tox	ASM inhibitor	TDP1 cell noCPT
O=C(Nc1ccc(OC(F)(F)F)cc1)c1cccn(Cc2ccccc2Cl)c1=O	7.3%	x	1.1%	-15.5%	x	-0.9%
Fc1ccc(CNCCc2ccccc2F)cc1	0.4%	-27.3	-7.5%	-3.1%	3.0%	-14.0%
OCCN(CCO)CCO	x	x	15.5%	x	x	1.2%
Cc1ccc(C(=O)Nc2nc3ccccc3[nH]2)cc1	-20.0%	32.2	u	-70.4%	-5.6%	18.4µM*
CC(C)=CCCC1(C)C=Cc2c(O)c3c(c(CC=C(C)C)c2O1)OC12C(=CC4CC1C(C)(C)OC2(C/C=C(/C)C(=O)O)C4=O)C3=O (stereo unspecified)	x	x	0.92µM*	x	x	1.03µM*
OC(CNCCc1c[nH]c2ccccc12)c1ccccc1 (stereo unspecified)	11.1%	-56.6*	-11.7%	-0.9%	1.9%	-14.1%
CN1C(C(=O)NCc2cccc(C(F)(F)F)c2)CC2Cn3c(nc4cc5ccccc5cc43)C21 (stereo unspecified)	u	-6.8	u	-26.9%	-0.5%	18.4µM*
CC1(C)C(O)CC(O)[C@]2(C)C1CC(O)[C@]1(C)C2CC[C@@]2(C)C(c3ccoc3)CC3OC312 (stereo partly specified)	x	x	-7.6%	x	x	-12.9%
CCCNS(=O)(=O)c1ccc(OCC(=O)N2CCN(Cc3ccc4c(c3)OCO4)CC2)cc1	0.0%	-19.7	u	-7.3%	1.0%	11.6µM*
COC(=O)C1=C(c2ccc(F)cc2OCc2ccccc2)C[C@@H]2CC[C@H]1N2C(=O)NCc1ccc(Br)cc1	-1.3%	-59.7*	u	10.1%	1.2%	14.6µM*
O=C1NC(=O)N(Cc2ccccc2)C(=O)C1Cc1ccccc1 (stereo unspecified)	u	-1.2	-19.8%	12.7%	1.2%	8.2µM*
CC12CCC3C(CC=C4CC(O)CCC43C)C1CC(=CN1CCOCC1)C2=O (stereo unspecified)	5.1%	7.2	1.8%	-19.3%	-2.4%	-12.7%
CCOC(=O)c1cccc(C2=C(CNC(=O)c3cccnc3)[C@H]3CC[C@@H](C2)N3Cc2ccccc2)c1	-2.3%	u	u	-30.5%	x	20.6µM*
CCOC(=O)c1cccc(C2=C(CNC(C)=O)[C@H]3CC[C@@H](C2)N3Cc2ccccc2)c1	2.5%	-14.6	-3.0%	-37.7%	x	u
O=C(NCCCN1CCOCC1)C(Cl)(Cl)Cl	10.2%	-12.4	3.4%	6.5%	2.8%	-1.7%
COC(=O)C1=C(c2ccc(F)cc2OCc2ccccc2)C[C@@H]2CC[C@H]1N2C(=O)NCc1ccccc1Cl	-6.9%	0.0	u	-14.8%	4.0%	u
CCN(CC)C(=O)c1ccc(NC(=O)Cn2nc(-c3ccc(C)cc3)c3ccccc3c2=O)cc1	-10.6%	x	3.4%	-1.4%	x	-19.6%
COC(=O)C1=C(c2cc3ccccc3s2)C[C@@H]2CC[C@H]1N2C(=O)NCCS(C)=O (stereo partly specified)	2.4%	8.9	-1.2%	-11.0%	-1.3%	-24.7%
O=[N+]([O-])c1cc(F)c(N2CCCCCC2)cc1N1CCNCC1	0.6%	-7.9	16.4µM*	4.6%	-7.6%	u
C=C1C2C[C@]3(C4CC5[C@@]6(C)CC[C@H](O)[C@@]5(C3CC2=O)C4[N+]([O-])(CC)C6)[C@@H]1O (stereo partly specified)	x	x	11.6%[9.04 µM]	x	x	-7.6%[9.04 µM]
O=C1NC(=S)N(c2ccccc2)C(=O)C1C(c1ccncc1)C1C(=O)NC(=S)N(c2ccccc2)C1=O (stereo unspecified)	-2.6%	8.5	2.5%	0.6%	2.2%	-18.1%
Nc1c(C(=O)OC2CCCCC2)c2nc3ccccc3nc2n1CC1CCCO1 (stereo unspecified)	1.7%	u	u	18.4%	i	16.4µM*

Screens deposited in PubChem BioAssay by National Center for Advancing Translational Sciences (NCATS).
